This is an account of results in PubChem BioAssay (Tox21).

Results filed as inconclusive are left out. Active and inactive are the calls of the source. The call rests on the fitted dose curve.
On the % scale 0 is the no-effect control and ±100 the full control effect; potency means the concentration at half of the fitted maximal effect.

Chain of Acetylcholinesterase (Homo sapiens) (P22303 whole entry, looked up): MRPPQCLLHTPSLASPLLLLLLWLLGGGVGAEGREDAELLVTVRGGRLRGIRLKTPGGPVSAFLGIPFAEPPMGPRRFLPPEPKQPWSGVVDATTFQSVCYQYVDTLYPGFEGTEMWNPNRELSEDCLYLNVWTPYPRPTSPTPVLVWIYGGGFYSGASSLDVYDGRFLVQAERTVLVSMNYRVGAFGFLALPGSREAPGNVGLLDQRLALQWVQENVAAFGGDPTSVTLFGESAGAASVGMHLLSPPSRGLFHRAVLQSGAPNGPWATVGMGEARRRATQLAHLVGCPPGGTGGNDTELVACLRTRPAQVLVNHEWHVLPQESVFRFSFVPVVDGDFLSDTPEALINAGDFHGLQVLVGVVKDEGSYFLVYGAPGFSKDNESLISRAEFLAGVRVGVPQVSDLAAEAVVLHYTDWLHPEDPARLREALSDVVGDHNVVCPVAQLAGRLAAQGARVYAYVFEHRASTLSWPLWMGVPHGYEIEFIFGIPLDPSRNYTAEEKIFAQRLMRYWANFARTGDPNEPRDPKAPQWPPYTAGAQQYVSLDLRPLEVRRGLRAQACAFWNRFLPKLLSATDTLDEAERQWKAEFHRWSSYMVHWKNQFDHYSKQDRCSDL

This assay has as its target Acetylcholinesterase (Homo sapiens) (UniProt P22303). The assay is described as follows: Acetylcholinesterase (AChE) small molecule antagonists: colormetric cell-based qHTS assay (AID 1347395). Further: nearly all actives have a fitted effect of over 30% in size. Conditions: SH-SY5Y cells AChE activity, colorimetric (Ellman); series mostly up to 115 µM; activity, negative = inhibition: at the top concentration. In outline:
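Colorimetric readout: DTNB quantifies thiocholine from acetylthiocholine hydrolysed by endogenous AChE of SH-SY5Y cells (2,000/well, plated overnight). Compound pretreatment 30 min, substrate incubation 90 min, both 37 C.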
On the technique in general: qHTS replaces the single test concentration by a dilution series.
Consider `CCCCCCCCCCCCCCCCC(C(=O)O)C(O)(CC(=O)O)C(=O)O` (stereo not given), for which the “activity, negative = inhibition” value is 3.87% [at 52.9 µM] (inactive).

With `Oc1c(Cl)cc(Cl)c(Cl)c1Cc1c(O)c(Cl)cc(Cl)c1Cl`, the “activity, negative = inhibition” value was -0.781% [at 52.9 µM] (inactive).

Consider `CCOC(=O)c1nc(C(Cl)(Cl)Cl)n(-c2ccc(Cl)cc2Cl)n1`, for which the “activity, negative = inhibition” value is 0.651% (inactive).

For the molecule `CCCCCCCCCCCCOCCOS(=O)(=O)O`, the “activity, negative = inhibition” value was 1.07% (inactive).

`CCCCC(CC)CNC(=O)CC(C)OC(=O)CCC(=O)O` (stereo not given): the “activity, negative = inhibition” value was 3.03% [at 52.9 µM] (inactive).

For `C1CCC2(CCCCO2)OC1`, the “activity, negative = inhibition” value was 3.82% (inactive).

For the molecule `CCCCCCCCCCCCCCCCCCOS(=O)(=O)O`, the “activity, negative = inhibition” value was -0.946% (inactive).

As for `CN(C)CCOc1ccc(/C(=C(/CCCl)c2ccccc2)c2ccccc2)cc1`, the “activity, negative = inhibition” value was -2.95% (inactive).

Turning to `CC(C)CCCCCCCCCCCCCCC(=O)O`, the “activity, negative = inhibition” value was -7.44% (inactive).

As to `O=S(=O)(c1ccc(OCc2ccccc2)cc1)c1ccccc1O`, the “activity, negative = inhibition” value was -4.12% (inactive).

Regarding `COC(C(=O)O)c1ccccc1` (stereo not given), the “activity, negative = inhibition” value is -1.36% (inactive).

For the molecule `NC(=O)C1(N2CCCCC2)CCN(CCCN2c3ccccc3CCc3ccc(Cl)cc32)CC1`, the “activity, negative = inhibition” value is -10.4% [at 52.9 µM] (inactive).

As to `COc1cc2nc(N3CCN(C(=O)C4CCCO4)CC3)nc(N)c2cc1OC` (stereo not given), the Potency is 27.5 µM (active).

Consider `O=C(Nc1ccc(Cl)c(Cl)c1)c1cc(Cl)cc(Cl)c1O`, for which the “activity, negative = inhibition” value is 8.83% (inactive).

`CCCCCCCCOC(=O)c1cc(O)c(O)c(O)c1`: the “activity, negative = inhibition” value was 2.89% (inactive).

In the case of `CCCN(CCc1cccs1)[C@H]1CCc2c(O)cccc2C1`, the Potency was 13.8 µM (active).

Take `CCOC(=O)COc1cc(-n2ncc(C(F)(F)F)c(C)c2=O)c(F)cc1Cl`: the “activity, negative = inhibition” value is 2.91% (inactive).

On to `CCN1/C(=C/C=C/c2sc3ccccc3[n+]2CC)Sc2ccccc21`, for which the Potency was 10.7 µM (active).

`CC(C)(C)c1ccc(N)cc1`: the “activity, negative = inhibition” value is 0.508% (inactive).

On to `O=C(Nc1ccc(S(=O)(=O)N2CCOCC2)cc1)c1cc(Cl)ccc1NS(=O)(=O)c1ccc(Cl)s1`, for which the “activity, negative = inhibition” value is 0.0078% [at 52.9 µM] (inactive).

For the molecule `Nc1c(NC/C=C\COc2cc(CN3CCCCC3)ccn2)c(=O)c1=O`, the Potency is 13.5 µM (active).

For the molecule `CNc1ccc(O)cc1`, the Potency was 22.4 µM (active).

For the molecule `COc1ccc(N=Nc2cc(C)c(N=Nc3ccc(S(=O)(=O)O)cc3)cc2OC)cc1`, the “activity, negative = inhibition” value was 17% (inactive).

On to `CC(=O)O[C@H]1C[C@@H]2CC[C@@H]3[C@H](CC[C@@]4(C)[C@H]3C[C@H]([N+]3(C)CCCCC3)[C@@H]4OC(C)=O)[C@@]2(C)C[C@@H]1N1CCCCC1`, for which the Potency is 17.4 µM (active).

Turning to `C=CC[N+]1([C@H]2C[C@H]3[C@@H]4CC[C@H]5C[C@H](OC(C)=O)[C@@H](N6CCCCC6)C[C@]5(C)[C@H]4CC[C@]3(C)[C@H]2OC(=O)CC)CCCCC1`, the Potency is 27.5 µM (active).

On to `Cn1c(=O)cc(Oc2ccc(F)cc2F)c2cnc(NCC(C)(C)O)nc21`, for which the Potency is 28.3 µM (active).

Consider `O=C(OC[C@H]1O[C@@H](OC(=O)c2cc(O)c(O)c(OC(=O)c3cc(O)c(O)c(O)c3)c2)[C@H](OC(=O)c2cc(O)c(O)c(OC(=O)c3cc(O)c(O)c(O)c3)c2)[C@@H](OC(=O)c2cc(O)c(O)c(OC(=O)c3cc(O)c(O)c(O)c3)c2)[C@@H]1OC(=O)c1cc(O)c(O)c(OC(=O)c2cc(O)c(O)c(O)c2)c1)c1cc(O)c(O)c(OC(=O)c2cc(O)c(O)c(O)c2)c1`, for which the activity, negative = inhibition was 1.72% [at 23.6 µM] (inactive).

Take `CCCCCCCCCCCCOC(=O)c1ccc(O)cc1`: the “activity, negative = inhibition” value is 2.75% (inactive).

For the molecule `C[C@H](CN1CCCC1)C(=O)c1ccc(C(F)(F)F)cc1`, the “activity, negative = inhibition” value is -0.487% [at 52.9 µM] (inactive).

For `Cc1c(C)n(Cc2ccccc2)c2ccc(C(=O)OCCN(C)C)cc12`, the “activity, negative = inhibition” value is -12.5% [at 52.9 µM] (inactive).

In the case of `CCCCOc1ccc(CC(=O)NO)cc1`, the “activity, negative = inhibition” value was 0.168% [at 52.9 µM] (inactive).

`O=C(O)CCN(C1(C(=O)NO)CCCC1)S(=O)(=O)c1ccc(Oc2ccc(F)cc2)cc1`: the “activity, negative = inhibition” value was 1.49% (inactive).

Regarding `CCCCCCCCCCCCCCC1CO1` (stereo not given), the “activity, negative = inhibition” value is -0.238% (inactive).

Take `O=C(O)Cc1ccc(OCCNC[C@H](O)c2ccccc2)cc1`: the “activity, negative = inhibition” value is 2.38% [at 52.9 µM] (inactive).

`CC(=O)S[C@H](C(=O)N[C@H]1Cc2ccccc2[C@H]2CCC[C@@H](C(=O)O)N2C1=O)C(C)C`: the “activity, negative = inhibition” value was 2.82% (inactive).

Take `O=C1NCCN1CCN1CCC(c2cn(-c3ccc(F)cc3)c3ccc(Cl)cc23)CC1`: the “activity, negative = inhibition” value was -8.02% [at 52.9 µM] (inactive).

For the molecule `Nc1c(N=Nc2ccc(-c3ccc(N=Nc4cc(S(=O)(=O)O)c5ccccc5c4N)cc3)cc2)cc(S(=O)(=O)O)c2ccccc12`, the Potency was 79.6 µM (active).

In the case of `COc1cc(C(=O)NC2CCN(C)CC2)ccc1Nc1ncc2c(n1)N(C1CCCC1)CC(F)(F)C(=O)N2C`, the Potency was 32.6 µM (active).

Turning to `c1ccc2sc(SN(C3CCCCC3)C3CCCCC3)nc2c1`, the “activity, negative = inhibition” value is 10.6% (inactive).

In the case of `CC1CCC(=O)C1=O` (stereo not given), the “activity, negative = inhibition” value is -2.32% (inactive).
